An excerpt weighted towards active compounds, which were near 1.5% of everything screened.
TrxR1 inh = blocks rat thioredoxin reductase 1 | AID 588453 | 390,000 tested, 1% active | Potency, µM (doses to about 114 µM), for the others: at the top dose activity change, negative = inhibition, usual class: inhibitors | O89049 | recombinant rTrxR1, NADPH fluorescence consumption, selenite substrate; also: potency is read from the fitted curve at half-maximal effect; nearly all actives have a fitted effect of over 65% in size
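Rat TrxR1 (90 nM in the dispensed reagent) was pre-reduced with 400 uM NADPH for 5 min at room temperature, then incubated with compound for 15 min. After 400 uM selenite was added, NADPH fluorescence (Ex 340/Em 450 nm) was followed for 8 min.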
USP1-UAF1 inh = blocks the human USP1/UAF1 deubiquitinase complex. O94782. recombinant USP1/UAF1, Ub-Rhodamine cleavage fluorescence. Potency, µM (titrated, usually from 57.1 µM), inactives show top-dose activity change, negative = inhibition, usual class: inhibitors. 390,000 tested, 0.23% active; also: potency is read from the fitted curve at half-maximal effect; nearly all actives have a fitted effect of over 60% in size
Target sequence (O94782 whole entry, looked up): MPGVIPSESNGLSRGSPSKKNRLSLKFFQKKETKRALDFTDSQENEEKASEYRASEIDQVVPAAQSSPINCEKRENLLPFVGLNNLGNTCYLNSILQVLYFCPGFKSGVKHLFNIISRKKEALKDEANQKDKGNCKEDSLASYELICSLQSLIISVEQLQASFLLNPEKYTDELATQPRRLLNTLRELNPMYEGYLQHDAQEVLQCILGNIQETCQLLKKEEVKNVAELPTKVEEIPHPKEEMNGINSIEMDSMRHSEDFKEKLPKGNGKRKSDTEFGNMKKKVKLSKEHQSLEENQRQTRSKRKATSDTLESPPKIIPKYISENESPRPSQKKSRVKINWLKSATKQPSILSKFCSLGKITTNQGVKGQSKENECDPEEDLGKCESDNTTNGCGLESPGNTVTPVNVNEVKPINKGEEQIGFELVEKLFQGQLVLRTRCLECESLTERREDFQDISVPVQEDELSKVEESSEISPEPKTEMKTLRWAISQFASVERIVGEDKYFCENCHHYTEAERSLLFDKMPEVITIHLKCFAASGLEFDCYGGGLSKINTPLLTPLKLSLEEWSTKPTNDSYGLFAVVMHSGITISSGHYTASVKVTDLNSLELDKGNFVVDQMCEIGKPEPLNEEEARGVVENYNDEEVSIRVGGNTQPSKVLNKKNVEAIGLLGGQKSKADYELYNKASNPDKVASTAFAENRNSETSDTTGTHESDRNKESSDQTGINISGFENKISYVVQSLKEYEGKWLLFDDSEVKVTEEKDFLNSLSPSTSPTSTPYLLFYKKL
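In this screen, compounds sit with the deubiquitinase complex (1nM) for 15 min at room temperature before Ub-Rho is added at 150nM final. Fluorescence rise is then followed for 6 reads every 60 seconds.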
GALK inhibitor = inhibitors of human galactokinase. Purified GALK, Kinase-Glo residual ATP luminescence. Potency, µM (series often up to 57.5 µM), for the others: top-dose activity change, negative = inhibition, hits mostly inhibitors. 270,000 tested, 0.007% active. AID 1868; also: potency is read from the fitted curve at half-maximal effect
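ATP-depletion format; final 35 uM ATP, 100 uM D-galactose, 5 nM enzyme; pH 8.0 HEPES/Mg2+ buffer; 60 min RT; luminescence read 10 min after detection reagent.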
Coupling enz = counter-screen for Giardia aldolase inhibitors: coupling enzyme system; activity change, negative = inhibition, % at 58.2 µM, hits read low; AID 2472; coupling enzyme system counterscreen, AmpLite Red fluorescence; 290,000 tested, 0.67% active; in the data active = activity change below about -30%
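Compounds tested against the coupling enzymes alone at 57.5 uM final; readout was AmpLite Red fluorescence (525/598 nm) after 20 min at RT.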
TrxR1 substrate = substrates of rat thioredoxin reductase 1 | purified TrxR1 substrate turnover, NADPH consumption readout | Potency, µM (titrated, usually from 114 µM), for inactives: at the top dose activity change, negative = substrate turnover | 390,000 tested, 0.01% active | AID 588456; also: potency is read from the fitted curve at half-maximal effect; nearly all actives have a fitted effect of over 50% in size
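Rat TrxR1, dispensed at 90 nM, was prereduced with 400 uM NADPH (final) for 5 min at ~22 deg C, then incubated with compound 15 min before 400 uM selenite. A first-read NADPH fluorescence drop versus no-compound background flagged substrates.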
Numbers without * were called inactive; ? = inconclusive; · = no result given; ! = not confirmed by another sample; [ ] = dose if it differs, or a comment. Unless noted, calls follow the shape of the dose curve; as a rule, active = well fitted curve in the direction sought with a large enough effect; inconclusive = small, poorly fitted or top-dose-only effect, or another doubt; inactive = no such curve, though single readings can be large; an effect the other way counts as inactive or inconclusive. % is scaled to controls: 0 for no effect and ±100 for the full control effect.

SMILES | TrxR1 inh | USP1-UAF1 inh | GALK inhibitor | Coupling enz | TrxR1 substrate
O=c1c2ccccc2[se]n1-c1ccccc1 | 28.2µM*! | -3.6% | 0.7% | -1.7 | ?
O=C1NC(=S)NC(=O)C1=Cc1ccc(OCC(=O)N2CCCC2)cc1 | 5.62µM* | -9.3% | -7.0% | · | -3.3%
O=C(N=Nc1c(O)[nH]c(=O)[nH]c1=O)C1COc2cc3ccccc3cc2O1 (stereo not drawn) | 19.5%[57.1 µM] | -18.7% | 8.7% | -30.4* | 1.1%[57.1 µM]
C[C@H]1C2Cc3ccc(O)cc3[C@]1(C)CCN2CC1CC1 | ? | · | · | · | -0.8%[57.1 µM]
CC(C)c1ccc(C(c2c(O)c3ccccc3oc2=O)c2c(O)c3ccccc3oc2=O)cc1 | · | 28.2µM* | · | · | ·
ClCCN(CCCl)c1ccc(C=Nc2ccc(/C=C/c3ccncc3)cc2)cc1 | -2.6% | · | · | · | -13.8%
CCOc1ccc(N2C(=O)/C(=C/c3ccc(C)o3)C(=O)NC2=S)cc1 | 25.1µM* | ? | 2.5% | 6.8 | -3.3%
CCC(C)/C=C(C)/C=C/C1=CC2=C(Cl)C(=O)C(C)(OC(C)=O)C(=O)C2=CO1 (stereo not drawn) | -15.6% | ? | -1.5% | -0.3 | -5.7%
CC(C)CCNC(=O)CNC(=O)[C@@H](C)NC(=O)[C@@H](N)Cc1ccc(O)cc1 | · | · | · | 1.1 | ·
CN1CCN(c2ccc(Cl)cc2N)CC1 | 17.3% | -9.6% | 2.1% | 6.4 | -0.8%
CN1CCN(c2ccc(/C=C3\C(=O)NC(=S)N(c4cccc(Br)c4)C3=O)o2)CC1 | ? | 31.6µM* | 3.2% | -1.3 | -24.0%
O=C1NC(=O)N(c2ccc3c(c2)OCO3)C(=O)/C1=C/c1ccsc1 | 35.5µM* | -5.1% | -0.1% | -0.9 | -12.2%
CCCOCCN(C(=O)CCl)c1c(CC)cccc1CC | · | · | · | -0.3 | ·
CN1C(=O)C(=Cc2ccccc2OCc2ccc(Cl)cc2)C(=O)N(C)C1=O | -25.0%[57.1 µM] | -9.9% | -0.1% | -0.4 | 3.4%[57.1 µM]
O=C1NC(=O)N(c2ccc3c(c2)OCO3)C(=O)/C1=C/c1ccc(N2CCCC2)o1 | ? | ? | · | 0.1 | ?
COc1ccc(N2C(=O)/C(=C/c3ccc(C)o3)C(=O)NC2=S)cc1 | 20µM* | -18.9% | 2.9% | 0.8 | -15.6%
Cc1ccc(C=C2C(Cl)=C(Cl)C(Cl)=C2Cl)cc1 | 3.16µM* | -17.7% | 1.6% | 1.1 | 1.3%
C[C@]12CC[C@@H]3c4cc(O)c(O)cc4CC[C@H]3[C@@H]1CC[C@@H]2O | ? | -9.4% | 2.1% | -21.6 | 0.7%
CC(C)C[C@H]1C(=O)N2CCC[C@H]2[C@]2(O)O[C@](NC(=O)[C@@H]3C=C4c5cccc6[nH]cc(c56)C[C@H]4N(C)C3)(C(C)C)C(=O)N12 | 15.8µM* | 17.8µM* | · | · | 22.4%
Cc1ccccc1[N+](=O)[O-] | 29.4% | -14.1% | · | · | 11.8%
CCCCCCCCCC[n+]1cccc([C@@H]2CCCN2C)c1 | · | · | · | -2.5 | ·
CCc1cccc(C)c1N(C(=O)CCl)C(C)COC (stereo not drawn) | · | · | · | 0.6 | ·
O=C(NC1CCCCC1)c1cn(CCN2CCOCC2)c2cc(Cl)ccc2c1=O | · | · | · | 1.2 | ·
CC1(C)N(O)C(c2ccc(C(=O)O)cc2)=[N+]([O-])C1(C)C | · | · | · | -51.3* | ·
COC(=O)C1=C(C)NC(C)=C(C(=O)OC)C1c1ccccc1[N+](=O)[O-] | ? | 7.6% | 6.1% | -77.9*! | ?
SMILES | TrxR1 inh | USP1-UAF1 inh | GALK inhibitor | Coupling enz | TrxR1 substrate
CCC(CO)NC(=O)C1C=C2c3cccc4[nH]cc(c34)CC2N(C)C1 (stereo not drawn) | 53.0% | -22.3% | · | -21.1 | 233.4%
COc1ccc2c(c1)c(C(=O)O)c(C)n2CC(C)C | 13.5% | -9.3% | -3.6% | -4.0 | 12.1%
C[C@@H]1C[C@@H]2[C@H]([C@H]3C=C(COC(=O)c4ccccc4)[C@@H](O)[C@]4(O)[C@@H](O)C(OC(=O)c5ccccc5)=C[C@@]14C3=O)C2(C)C | · | · | · | 0.9 | ·
CN1C(=O)C(=Cc2ccc(Sc3ccccc3)o2)C(=O)N(C)C1=S | 20µM* | -17.2% | · | · | -3.1%
CC(=O)CC(c1ccccc1)c1c(O)c2cccc(O)c2oc1=O (stereo not drawn) | · | · | · | 13.3 | ·
Cc1ccc(/C=C2/C(=O)NC(=O)N(CC3CCCO3)C2=O)s1 (stereo not drawn) | 50.1µM* | -15.8% | 0.9% | 2.5 | -1.2%
CN(C)c1ccc(/C=C2/C(=O)NC(=O)N(CCc3ccc(F)cc3)C2=O)cc1 | ? | -9.7% | -3.8% | 1.3 | -7.3%
CN[C@H](C)[C@H](O)c1ccccc1 | 13.4% | -21.1% | -1.9% | 4.3 | 2.2%
[Hg+][c]1ccccc1 | ? | · | · | · | -0.7%
O=C(NCc1ccc(Cl)cc1)C(=O)NCC(c1cccnc1)N1CCN(c2ccccc2)CC1 (stereo not drawn) | 10.8% | ? | · | · | -2.9%
CCCCCC1CC(CC#CCN2CCOCC2)C(=O)O1 (stereo not drawn) | 44.7µM* | -7.8% | -0.7% | 4.3 | -3.2%
O=C1NC(=O)C(=Cc2cc(Cl)ccc2OCc2ccc(C(=O)O)cc2)C(=O)N1 | 10µM* | -18.8% | -1.2% | 12.1 | 3.4%
COc1cc2c(cc1OC)-c1c(OC)c(OC)cc3c1[C@H](C2)N(C)CC3 | -20.8% | ? | · | -33.8* | 10.5%
COc1ccc2nc(NC(=O)c3nc(S(=O)(=O)Cc4cccc(C)c4)ncc3Cl)sc2c1 | -19.3% | ? | · | · | -2.7%
O=[N+]([O-])/C=C/c1ccc2c(c1)OCO2 | 10µM* | · | · | · | 12.5%[57.1 µM]
O=C1Nc2ccc(Br)cc2C(c2ccc(Cl)cc2)=NC1O (stereo not drawn) | 10.8% | -22.6% | -2.8% | -33.9* | -4.2%
COc1ccc(Cc2nccc3cc(OC)c(OC)cc23)cc1OC | ? | ? | 0.7% | -31.9*! | 6.4%[57.1 µM]
COCOC1CCC2C3CCC4=CC(=O)CCC4=C3C=CC12C (stereo not drawn) | 39.8µM* | -18.9% | · | · | 3.0%
Cc1ccc(NS(=O)(=O)c2c(F)cc(F)c(Cl)c2F)cc1S(=O)(=O)N1CCOCC1 | 18.3%[57.1 µM] | ? | · | · | -1.1%[57.1 µM]
Cc1ccccc1OCC(=O)Nc1ccccc1C(=O)OCc1cc(=O)n2nc(C3CC3)sc2n1 | 11.5%[57.1 µM] | ? | · | · | 0.6%[57.1 µM]
CN1C(=O)C(=Cc2cn(CC(=O)N3CCCC3)c3ccccc23)C(=O)N(C)C1=O | 8.2% | -14.5% | -2.3% | 0.5 | 2.4%
